# Out of some 5,500 compounds screened, about 2,000 (36%) were called active. Roughly 18% stayed inconclusive and do not appear here. Some of the results follow. Unmarked numbers belong to inactive results. Rule as the data show it: active = normalized growth mostly below about 0.91 (no sharp cut-off); inconclusive = no clear call, values can overlap the other calls; inactive = mostly above about 0.92.
# Assay: chemical genetic growth profiling, strain panel (AID 1159580);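 also: tested at 20 µM; growth read once vehicle control cultures reached saturation at 30 °C; 1 = growth at the plate median or of vehicle wells; lower values mean less growth of the strain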
# Settings: growth OD
smiles,measurement,setting,value
COc1cc2ccc(=O)oc2c2ccoc12,normalized growth,"S. cerevisiae deletion strains, locus YJR066W, strain TOR1, stronger effect = lower value",0.965
same,normalized growth,"S. cerevisiae deletion strains, locus YKL009W, strain mrt4, stronger effect = lower value",0.902
same,normalized growth,"S. cerevisiae deletion strains, locus YKL068W, stronger effect = lower value",0.999
same,normalized growth,"S. cerevisiae deletion strains, locus YKL085W, strain MDH1 (second series), stronger effect = lower value",0.999
same,normalized growth,"S. cerevisiae deletion strains, locus YKL085W, strain MDH1, stronger effect = lower value",0.999
same,normalized growth,"S. cerevisiae deletion strains, locus YKL160W, strain elf1, stronger effect = lower value",0.894 (active)
same,normalized growth,"S. cerevisiae deletion strains, locus YKR001C, strain vps1, stronger effect = lower value",0.901
same,normalized growth,"S. cerevisiae deletion strains, locus YKR026C, strain gcn3, stronger effect = lower value",0.999
same,normalized growth,"S. cerevisiae deletion strains, locus YKR091W, strain srl3, stronger effect = lower value",0.998
same,normalized growth,"S. cerevisiae deletion strains, locus YLL001W, strain dnm1, stronger effect = lower value",0.87 (active)
same,normalized growth,"S. cerevisiae deletion strains, locus YLL026W, stronger effect = lower value",0.982
same,normalized growth,"S. cerevisiae deletion strains, locus YLL041C, strain sdh2, stronger effect = lower value",0.991
same,normalized growth,"S. cerevisiae deletion strains, locus YLR027C, strain aat2, stronger effect = lower value",0.911 (active)
same,normalized growth,"S. cerevisiae deletion strains, locus YLR039C, strain RIC1, stronger effect = lower value",1.09
same,normalized growth,"S. cerevisiae deletion strains, locus YLR058C, strain SHM2, stronger effect = lower value",0.987
same,normalized growth,"S. cerevisiae deletion strains, locus YLR102C, strain apc9, stronger effect = lower value",1.01
same,normalized growth,"S. cerevisiae deletion strains, locus YLR113W, strain HOG1, stronger effect = lower value",1.09
same,normalized growth,"S. cerevisiae deletion strains, locus YLR221C, strain rsa3, stronger effect = lower value",0.873 (active)
same,normalized growth,"S. cerevisiae deletion strains, locus YLR258W, strain gsy2, stronger effect = lower value",0.87 (active)
same,normalized growth,"S. cerevisiae deletion strains, locus YLR262C, strain YPT6 (second series), stronger effect = lower value",0.948
same,normalized growth,"S. cerevisiae deletion strains, locus YLR262C, strain YPT6, stronger effect = lower value",1.06
same,normalized growth,"S. cerevisiae deletion strains, locus YLR268W, strain sec22, stronger effect = lower value",0.97
same,normalized growth,"S. cerevisiae deletion strains, locus YLR320W, strain mms22, stronger effect = lower value",0.752 (active)
same,normalized growth,"S. cerevisiae deletion strains, locus YLR342W, strain FKS1, stronger effect = lower value",1.01
same,normalized growth,"S. cerevisiae deletion strains, locus YLR357W, strain rsc2, stronger effect = lower value",1.16 [resistant] (active)
same,normalized growth,"S. cerevisiae deletion strains, locus YLR370C, strain arc18, stronger effect = lower value",0.982
same,normalized growth,"S. cerevisiae deletion strains, locus YLR371W, strain rom2, stronger effect = lower value",0.947
same,normalized growth,"S. cerevisiae deletion strains, locus YLR384C, strain iki3, stronger effect = lower value",0.986
same,normalized growth,"S. cerevisiae deletion strains, locus YLR418C, strain cdc73, stronger effect = lower value",0.918
same,normalized growth,"S. cerevisiae deletion strains, locus YML016C, strain PPZ1, stronger effect = lower value",0.991
same,normalized growth,"S. cerevisiae deletion strains, locus YML032C, strain rad52, stronger effect = lower value",0.737 (active)
same,normalized growth,"S. cerevisiae deletion strains, locus YML120C, strain ndi1, stronger effect = lower value",0.844 (active)
same,normalized growth,"S. cerevisiae deletion strains, locus YML124C, strain tub3, stronger effect = lower value",1
same,normalized growth,"S. cerevisiae deletion strains, locus YMR058W, strain fet3, stronger effect = lower value",0.941
same,normalized growth,"S. cerevisiae deletion strains, locus YMR078C, strain ctf18, stronger effect = lower value",0.977
same,normalized growth,"S. cerevisiae deletion strains, locus YMR125W, strain sto1, stronger effect = lower value",1.02
same,normalized growth,"S. cerevisiae deletion strains, locus YMR129W, stronger effect = lower value",0.971
same,normalized growth,"S. cerevisiae deletion strains, locus YMR205C, strain PFK2, stronger effect = lower value",0.993
same,normalized growth,"S. cerevisiae deletion strains, locus YMR223W, strain ubp8, stronger effect = lower value",0.937
same,normalized growth,"S. cerevisiae deletion strains, locus YMR231W, strain pep5, stronger effect = lower value",0.98
same,normalized growth,"S. cerevisiae deletion strains, locus YMR263W, strain SAP30, stronger effect = lower value",0.976
same,normalized growth,"S. cerevisiae deletion strains, locus YMR307W, strain GAS1, stronger effect = lower value",1.09
same,normalized growth,"S. cerevisiae deletion strains, locus YNL067W, strain RPL9B, stronger effect = lower value",0.977
same,normalized growth,"S. cerevisiae deletion strains, locus YNL071W, strain lat1, stronger effect = lower value",0.913 (active)
same,normalized growth,"S. cerevisiae deletion strains, locus YNL128W, strain TEP1, stronger effect = lower value",0.871
same,normalized growth,"S. cerevisiae deletion strains, locus YNL183C, strain NPR1, stronger effect = lower value",0.977
same,normalized growth,"S. cerevisiae deletion strains, locus YNL209W, strain ssb2, stronger effect = lower value",0.919 (active)
same,normalized growth,"S. cerevisiae deletion strains, locus YNL233W, strain BNI4, stronger effect = lower value",0.982
same,normalized growth,"S. cerevisiae deletion strains, locus YNL248C, strain rpa49, stronger effect = lower value",0.458 (active)
same,normalized growth,"S. cerevisiae deletion strains, locus YNL250W, strain rad50, stronger effect = lower value",0.856 (active)
same,normalized growth,"S. cerevisiae deletion strains, locus YNL271C, strain bni1, stronger effect = lower value",0.956
same,normalized growth,"S. cerevisiae deletion strains, locus YNL298W, strain CLA4, stronger effect = lower value",0.954
same,normalized growth,"S. cerevisiae deletion strains, locus YNL307C, strain MCK1, stronger effect = lower value",1.01
same,normalized growth,"S. cerevisiae deletion strains, locus YNL322C, strain KRE1 (second series), stronger effect = lower value",0.793 (active)
same,normalized growth,"S. cerevisiae deletion strains, locus YNR049C, strain mso1, stronger effect = lower value",1.02
same,normalized growth,"S. cerevisiae deletion strains, locus YNR052C, strain pop2, stronger effect = lower value",0.925
same,normalized growth,"S. cerevisiae deletion strains, locus YOL012C, strain htz1",0.781
same,normalized growth,"S. cerevisiae deletion strains, locus YOL147C, strain pex11, stronger effect = lower value",0.981
same,normalized growth,"S. cerevisiae deletion strains, locus YOR001W, strain rrp6, stronger effect = lower value",0.732 (active)
same,normalized growth,"S. cerevisiae deletion strains, locus YOR061W, strain CKA2, stronger effect = lower value",1
same,normalized growth,"S. cerevisiae deletion strains, locus YOR069W, strain VPS5, stronger effect = lower value",0.988
same,normalized growth,"S. cerevisiae deletion strains, locus YOR070C, strain gyp1, stronger effect = lower value",0.966
same,normalized growth,"S. cerevisiae deletion strains, locus YOR080W, strain dia2, stronger effect = lower value",0.891 (active)
same,normalized growth,"S. cerevisiae deletion strains, locus YOR083W, strain WHI5, stronger effect = lower value",0.801 (active)
same,normalized growth,"S. cerevisiae deletion strains, locus YOR106W, strain vam3, stronger effect = lower value",0.755 (active)
same,normalized growth,"S. cerevisiae deletion strains, locus YOR136W, strain idh2, stronger effect = lower value",0.971
same,normalized growth,"S. cerevisiae deletion strains, locus YOR144C, strain elg1, stronger effect = lower value",0.986
same,normalized growth,"S. cerevisiae deletion strains, locus YOR184W, strain ser1, stronger effect = lower value",0.994
same,normalized growth,"S. cerevisiae deletion strains, locus YOR231W, strain MKK1, stronger effect = lower value",0.991
same,normalized growth,"S. cerevisiae deletion strains, locus YOR265W, strain rbl2, stronger effect = lower value",0.952
same,normalized growth,"S. cerevisiae deletion strains, locus YOR270C, strain vph1, stronger effect = lower value",0.814
same,normalized growth,"S. cerevisiae deletion strains, locus YOR290C, strain snf2, stronger effect = lower value",0.821 (active)
same,normalized growth,"S. cerevisiae deletion strains, locus YOR316C, strain cot1, stronger effect = lower value",0.981
same,normalized growth,"S. cerevisiae deletion strains, locus YPL051W, strain arl3, stronger effect = lower value",0.863 (active)
same,normalized growth,"S. cerevisiae deletion strains, locus YPL078C, strain atp4, stronger effect = lower value",0.858 (active)
same,normalized growth,"S. cerevisiae deletion strains, locus YPL106C, strain sse1, stronger effect = lower value",0.748 (active)
same,normalized growth,"S. cerevisiae deletion strains, locus YPL240C, strain hsp82, stronger effect = lower value",0.965
same,normalized growth,"S. cerevisiae deletion strains, locus YPL241C, strain CIN2, stronger effect = lower value",0.997
same,normalized growth,"S. cerevisiae deletion strains, locus YPL256C, strain CLN2, stronger effect = lower value",1.06
same,normalized growth,"S. cerevisiae deletion strains, locus YPR119W, strain clb2, stronger effect = lower value",0.99
same,normalized growth,"S. cerevisiae deletion strains, locus YPR141C, strain kar3, stronger effect = lower value",1
same,normalized growth,"S. cerevisiae deletion strains, locus YPR163C, strain tif3, stronger effect = lower value",0.884 (active)
same,normalized growth,"S. cerevisiae deletion strains, locus YPR167C, strain met16, stronger effect = lower value",0.97
same,normalized growth,"S. cerevisiae deletion strains, strain wtn01, stronger effect = lower value",0.969
same,normalized growth,"S. cerevisiae strains, strain wild type, stronger effect = lower value",1.02

# From PubChem BioAssay AID1159580 (chemical genetic matrix, 2015)
